Reference: PubChem BioAssay (NCI)
About 79,000 compounds went through this panel and 15% of them were active in at least one assay; those are over-represented in the sample as a whole. The source made the active and inactive calls. Rule as the data show it: active = growth inhibition above about 70%; inactive = the rest.

Tests used:
[1] = NCI Yeast Anticancer Drug Screen. Data for the rad52 strain (AID 147);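 also: 0% = growth of vehicle-treated control cultures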; details: S. cerevisiae rad52 mutant growth inhibition, active compounds read high
In short: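 Here a repair-compromised yeast strain receives each compound; its growth is then quantified and normalised to vehicle-only controls.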

[2] = NCI Yeast Anticancer Drug Screen. Data for the wt1 strain (AID 149);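 also: 0% = growth of vehicle-treated wt1 cultures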; details: S. cerevisiae wt1 strain (SPY 50644) growth inhibition, active compounds read high
In short: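 Readout: yeast growth inhibition, normalised to vehicle controls, in the wt1 strain exposed to test compounds.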

[3] = NCI Yeast Anticancer Drug Screen. Data for the rad50EPP+ strain (AID 151);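 also: 0% = growth of vehicle-treated control cultures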; details: S. cerevisiae rad50 mutant strain, active compounds read high
In short: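 Read-out is yeast growth inhibition relative to vehicle; cells used were the rad50EPP+ strain.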

[4] = NCI Yeast Anticancer Drug Screen. Data for the mgt1 strain (AID 153); details: S. cerevisiae mgt1 mutant growth inhibition, active compounds read high
In short: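 Measured: inhibition of mgt1 yeast growth by compound, normalized to vehicle-treated cultures.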

[5] = NCI Yeast Anticancer Drug Screen. Data for the rad50 strain (AID 155);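 also: 0% = growth of vehicle-only cultures of the same strain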; details: S. cerevisiae rad50 strain growth inhibition, active compounds read high
In short: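 Compounds were tested on a yeast strain with an engineered DNA damage repair alteration; the reported value is growth inhibition normalised to vehicle treatment.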

[6] = NCI Yeast Anticancer Drug Screen. Data for the mec2-1 strain (AID 157); details: S. cerevisiae mec2-1 strain, active compounds read high
In short: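 Using mec2-1 yeast: add compound, measure growth, express inhibition versus vehicle-treated cultures.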

[7] = NCI Yeast Anticancer Drug Screen. Data for the rad14 strain (AID 159);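 also: 0% = growth of vehicle-treated control cultures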; details: S. cerevisiae rad14 strain growth inhibition, active compounds read high
In short: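 Compound-treated yeast with a defined DNA-repair lesion; growth inhibition normalised to vehicle-treated cultures.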

[8] = NCI Yeast Anticancer Drug Screen. Data for the sgs1 mgt1 strain (AID 161);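 also: 0% = growth of cultures given vehicle only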; details: S. cerevisiae sgs1 mgt1 strain, active compounds read high
In short: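 Percent growth inhibition was derived by comparing compound-exposed mutant yeast with vehicle-exposed cultures. The strain carries alterations in DNA damage repair.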

[9] = NCI Yeast Anticancer Drug Screen. Data for the CLN2oe strain (AID 163);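 also: 0% = growth of vehicle-only control cultures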; details: S. cerevisiae CLN2oe strain, active compounds read high
In short: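 Whole-cell yeast growth assay. A strain engineered for altered cell-cycle control received compound, and inhibition relative to vehicle-treated cultures was recorded.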

[10] = NCI Yeast Anticancer Drug Screen. Data for the cln2 rad14 strain (AID 165);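 also: 0% = growth equal to vehicle treated cultures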; details: S. cerevisiae cln2 rad14 strain, active compounds read high
In short: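 Yeast strain cln2 rad14, bearing defects in cell cycle control and DNA repair, serves as the test system; values reflect growth inhibition compared with vehicle.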

[11] = NCI Yeast Anticancer Drug Screen. Data for the bub3 strain (AID 167); details: S. cerevisiae bub3 mutant strain, active compounds read high
In short: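 Growth of a checkpoint-deficient yeast mutant is measured after compound exposure. Values represent inhibition relative to vehicle.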

[12] = NCI Yeast Anticancer Drug Screen. Data for the wt2 strain (AID 169);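 also: 0% = growth of vehicle-treated yeast cultures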; details: S. cerevisiae wt2 strain growth inhibition, active compounds read high
In short: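 Treated yeast vs. vehicle-treated yeast: growth inhibition determined.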

[13] = NCI Yeast Anticancer Drug Screen. Data for the mlh1 strain (AID 171);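 also: 0% = growth of vehicle-treated control cultures of the same strain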; details: S. cerevisiae mlh1 strain growth inhibition, active compounds read high
In short: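 A yeast strain with a defined genetic lesion serves as the test organism. Cultures receive compound or vehicle, and growth is measured.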

[14] = NCI Yeast Anticancer Drug Screen. Data for the sgs1 strain (AID 173);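 also: 0% = growth of vehicle-only control cultures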; details: S. cerevisiae sgs1 mutant, active compounds read high
In short: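 A genetically defined yeast mutant is incubated with the test compound, and its growth is compared to that of the same strain given vehicle.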

[15] = NCI Yeast Anticancer Drug Screen. Data for the mlh1 rad18 strain (AID 175); details: S. cerevisiae mlh1 rad18 strain growth inhibition, active compounds read high
In short: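 Steps: expose repair-defective yeast to compound; measure growth; express inhibition against vehicle-treated controls.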

[16] = NCI Yeast Anticancer Drug Screen. Data for the rad18 strain (AID 177); details: S. cerevisiae rad18 mutant growth inhibition, active compounds read high
In short: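 Measured value is growth inhibition of a yeast strain bearing a DNA repair alteration, referenced to vehicle-treated cells.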

[17] = at 5.0 µM (retest, dose inferred, filed as 0.5)
[18] = at 50.0 µM (retest, dose inferred, filed as 5.0)

Measured: growth inhibition

O=C1Nc2ccc(Br)cc2C1=Nc1ccc2c(c1)OCO2
active: [11]; [18] 73% | [11]; at 100.0 µM 86%
inactive: [1]; at 1.2 µM 10% | [1]; at 3.7 µM 8% | [1]; at 11.0 µM 3% | [1]; at 33.0 µM 10% | [1]; at 100.0 µM 2% | [2]; at 1.2 µM -12% | [2]; at 3.7 µM -3% | [2]; at 11.0 µM -12% | [2]; at 33.0 µM -12% | [2]; at 100.0 µM 2% | [3]; at 1.2 µM -34% | [3]; at 3.7 µM -37% | [3]; at 11.0 µM -45% | [3]; at 33.0 µM -35% | [3]; at 100.0 µM -48% | [4]; at 1.2 µM -9% | [4]; at 3.7 µM -32% | [4]; at 11.0 µM -15% | [4]; at 33.0 µM -15% | [4]; at 100.0 µM -30% | [5]; at 1.2 µM -29% | [5]; at 3.7 µM -26% | [5]; [17] 47% | [5]; at 11.0 µM -27% | [5]; at 33.0 µM -27% | [5]; [18] 60% | [5]; at 50.0 µM -9.9% | [5]; at 100.0 µM -10% | [6]; at 1.2 µM -59% | [6]; at 3.7 µM -27% | [6]; [17] 41% | [6]; at 11.0 µM -54% | [6]; at 33.0 µM -58% | [6]; [18] 56% | [6]; at 50.0 µM -5.95% | [6]; at 100.0 µM -40% | [7]; at 1.2 µM -38% | [7]; at 3.7 µM -29% | [7]; at 11.0 µM -32% | [7]; at 33.0 µM -21% | [7]; at 100.0 µM -33% | [8]; [17] -12% | [8]; [18] 8% | [8]; at 50.0 µM 9.4% | [9]; at 1.2 µM 13% | [9]; at 3.7 µM 15% | [9]; at 11.0 µM 16% | [9]; at 33.0 µM 17% | [9]; at 100.0 µM 21% | [10]; [17] 32% | [10]; [18] 26% | [10]; at 50.0 µM 7.55% | [11]; at 1.2 µM -26% | [11]; at 3.7 µM -22% | [11]; [17] 30% | [11]; at 11.0 µM -17% | [11]; at 33.0 µM 2% | [11]; at 50.0 µM 52.5% | [12]; at 1.2 µM 0% | [12]; at 3.7 µM -21% | [12]; at 11.0 µM -22% | [12]; at 33.0 µM -34% | [12]; at 100.0 µM -27% | [13]; at 1.2 µM -8% | [13]; at 3.7 µM -13% | [13]; at 11.0 µM -24% | [13]; at 33.0 µM -30% | [13]; at 100.0 µM -27% | [14]; at 1.2 µM -31% | [14]; at 3.7 µM -21% | [14]; at 11.0 µM -30% | [14]; at 33.0 µM -37% | [14]; at 100.0 µM -27% | [15]; [17] 33% | [15]; [18] 54% | [15]; at 50.0 µM 6.7% | [16]; at 1.2 µM -36% | [16]; at 3.7 µM -34% | [16]; at 11.0 µM -42% | [16]; at 33.0 µM -44% | [16]; at 100.0 µM -29%

Cc1ccc2c3ccc4c(c3n(C)c2c1)C(=O)C=CC4=O
active: [3]; at 33.0 µM 76% | [3]; at 100.0 µM 91% | [4]; at 100.0 µM 78% | [11]; [18] 80% | [13]; at 100.0 µM 81% | [15]; [18] 77% | [16]; at 100.0 µM 82%
inactive: [1]; at 1.2 µM -55% | [1]; at 3.7 µM -66% | [1]; at 11.0 µM -53% | [1]; at 33.0 µM -37% | [1]; at 100.0 µM 22% | [2]; at 1.2 µM -22% | [2]; at 3.7 µM -16% | [2]; at 11.0 µM -18% | [2]; at 33.0 µM -1% | [2]; at 100.0 µM 33% | [3]; at 1.2 µM -3% | [3]; at 3.7 µM 24% | [3]; at 11.0 µM 31% | [4]; at 1.2 µM 20% | [4]; at 3.7 µM 11% | [4]; at 11.0 µM 22% | [4]; at 33.0 µM 40% | [5]; at 1.2 µM -4% | [5]; at 3.7 µM -5% | [5]; [17] 7% | [5]; at 11.0 µM 3% | [5]; at 33.0 µM 10% | [5]; [18] 49% | [5]; at 50.0 µM 57.8% | [5]; at 100.0 µM 53% | [6]; at 1.2 µM -22% | [6]; at 3.7 µM -11% | [6]; [17] 7% | [6]; at 11.0 µM -3% | [6]; at 33.0 µM 23% | [6]; [18] 42% | [6]; at 50.0 µM 51.5% | [6]; at 100.0 µM 66% | [7]; at 1.2 µM -9% | [7]; at 3.7 µM -12% | [7]; at 11.0 µM -9% | [7]; at 33.0 µM -6% | [7]; at 100.0 µM 59% | [8]; [17] 9% | [8]; [18] 58% | [8]; at 50.0 µM 67.2% | [9]; at 1.2 µM -5% | [9]; at 3.7 µM -4% | [9]; at 11.0 µM -3% | [9]; at 33.0 µM 9% | [9]; at 100.0 µM 27% | [10]; [17] 18% | [10]; [18] 50% | [10]; at 50.0 µM 33.7% | [11]; at 1.2 µM -14% | [11]; at 3.7 µM -1% | [11]; [17] 43% | [11]; at 11.0 µM -11% | [11]; at 33.0 µM 16% | [11]; at 50.0 µM 61.2% | [11]; at 100.0 µM 56% | [12]; at 1.2 µM -47% | [12]; at 3.7 µM -28% | [12]; at 11.0 µM -30% | [12]; at 33.0 µM -29% | [12]; at 100.0 µM 38% | [13]; at 1.2 µM -10% | [13]; at 3.7 µM -3% | [13]; at 11.0 µM 16% | [13]; at 33.0 µM 46% | [14]; at 1.2 µM -32% | [14]; at 3.7 µM -24% | [14]; at 11.0 µM -16% | [14]; at 33.0 µM 16% | [14]; at 100.0 µM 63% | [15]; [17] 21% | [15]; at 50.0 µM 68% | [16]; at 1.2 µM 4% | [16]; at 3.7 µM 14% | [16]; at 11.0 µM 15% | [16]; at 33.0 µM 39%
